The supplement of paper PMC10849652
Of roughly 8,800 targets only a part is listed; those with a hit were picked by preference. About 0.5% of all pairs of compound and target were hits. Unmarked numbers belong to inactive results.

What was measured:
Assay in all cases: log2 fold change, soluble protein after heating vs DMSO (PISA); higher = thermal stabilisation; K562 lysate, 10 uM; active = over 0.2 and 3.5 SD of the protein, either way, in both replicates (recomputed)
[1] = compound: CCCS(=O)(=O)Nc1ccc(F)c(C(=O)c2c[nH]c3ncc(-c4ccc(Cl)cc4)cc23)c1F [vemurafenib]
How it was run: (§1)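 Soluble protein was defined as the supernatant remaining after 21,000xg for 90 min, following pooling of heated aliquots and adjustment to 0.5% NP-40 at 4°C. Before that, crude K562 extract at 1 mg/mL protein in PBS pH 7.4 with 1 mM MgCl2 was treated with 10 μM compound for 30 min and heated for 3 min across 48°C-58°C. Quantification used TMTpro 16plex LC-MS/MS with channel sums equalised, and values are log-two fold changes in thermal stability relative to solvent controls from duplicates.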

[2] = compound: CCCS(=O)(=O)Nc1ccc(F)c(C(=O)c2c[nH]c3ncc(Cl)cc23)c1F
How it was run: as §1

[3] = compound: CCN(CCCOc1ccc2c(Nc3cc(CC(=O)Nc4cccc(F)c4)[nH]n3)ncnc2c1)CCOP(=O)(O)O [barasertib]
How it was run: as §1

[4] = compound: CC[C@@H]1C(=O)N(C)c2cnc(Nc3ccc(C(=O)NC4CCN(C)CC4)cc3OC)nc2N1C1CCCC1
How it was run: as §1

[5] = compound: CC[C@@H]1C(=O)N(C)c2cnc(Nc3ccc(C(=O)N[C@H]4CC[C@H](N5CCN(CC6CC6)CC5)CC4)cc3OC)nc2N1C(C)C [volasertib]
How it was run: as §1

[6] = compound: CCn1c(C(=O)N(C2CC2)C2CC2)cc2c3c(ncn3C)c(Nc3cc(C)n(C)n3)nc21
How it was run: as §1

[7] = compound: CCn1cc(-c2ccnc3[nH]c(-c4cccc(CN(C)C)c4)cc23)c(-c2ccc(NC(=O)N(C)C)cc2)n1
How it was run: as §1

[8] = compound: CN1CCC(CNc2ccc3ncc(-c4cccc(OC(F)(F)F)c4)n3n2)CC1
How it was run: as §1

[9] = compound: CN1CCN(CCOc2cc(OC3CCOCC3)c3c(Nc4c(Cl)ccc5c4OCO5)ncnc3c2)CC1 [saracatinib]
How it was run: as §1

[10] = compound: CN1CCN(c2nc(C3=C(c4c[nH]c5ccccc45)C(=O)NC3=O)c3ccccc3n2)CC1 [sotrastaurin]
How it was run: as §1

Sequence of UniProt Q5T447 (Q5T447 whole entry, looked up): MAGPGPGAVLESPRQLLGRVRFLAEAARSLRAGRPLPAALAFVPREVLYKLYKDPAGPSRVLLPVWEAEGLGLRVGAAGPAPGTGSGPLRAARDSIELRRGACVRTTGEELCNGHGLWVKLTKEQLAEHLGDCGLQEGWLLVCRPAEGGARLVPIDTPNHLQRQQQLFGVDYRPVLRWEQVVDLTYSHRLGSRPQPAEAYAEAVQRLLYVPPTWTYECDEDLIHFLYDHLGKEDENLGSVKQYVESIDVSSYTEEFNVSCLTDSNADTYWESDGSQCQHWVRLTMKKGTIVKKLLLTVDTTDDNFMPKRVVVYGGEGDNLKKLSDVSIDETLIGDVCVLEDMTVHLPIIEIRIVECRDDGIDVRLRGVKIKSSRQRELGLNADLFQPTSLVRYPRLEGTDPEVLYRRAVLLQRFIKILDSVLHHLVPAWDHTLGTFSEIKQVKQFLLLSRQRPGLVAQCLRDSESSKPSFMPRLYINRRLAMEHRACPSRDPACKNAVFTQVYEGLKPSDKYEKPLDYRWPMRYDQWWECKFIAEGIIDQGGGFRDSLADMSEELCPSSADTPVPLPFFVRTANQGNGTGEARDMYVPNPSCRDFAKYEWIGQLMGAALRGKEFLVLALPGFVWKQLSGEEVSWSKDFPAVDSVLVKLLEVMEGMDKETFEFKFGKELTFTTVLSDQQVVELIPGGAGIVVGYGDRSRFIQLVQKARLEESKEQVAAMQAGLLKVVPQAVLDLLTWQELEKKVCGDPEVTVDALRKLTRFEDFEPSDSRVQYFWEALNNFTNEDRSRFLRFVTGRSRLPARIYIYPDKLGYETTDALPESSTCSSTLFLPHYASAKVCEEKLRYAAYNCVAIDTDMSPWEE
Sequence of UniProt P35914 (P35914 whole entry, looked up): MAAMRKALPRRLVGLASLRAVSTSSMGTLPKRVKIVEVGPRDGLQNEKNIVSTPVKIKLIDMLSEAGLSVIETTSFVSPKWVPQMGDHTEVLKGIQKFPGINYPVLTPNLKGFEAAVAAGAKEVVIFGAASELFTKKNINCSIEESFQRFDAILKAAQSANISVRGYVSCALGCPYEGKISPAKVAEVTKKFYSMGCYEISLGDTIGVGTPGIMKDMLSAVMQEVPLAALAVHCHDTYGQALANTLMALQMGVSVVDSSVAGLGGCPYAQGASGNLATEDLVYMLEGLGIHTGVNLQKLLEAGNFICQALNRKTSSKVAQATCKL
Sequence of UniProt Q9Y6M1 (Q9Y6M1 whole entry, looked up): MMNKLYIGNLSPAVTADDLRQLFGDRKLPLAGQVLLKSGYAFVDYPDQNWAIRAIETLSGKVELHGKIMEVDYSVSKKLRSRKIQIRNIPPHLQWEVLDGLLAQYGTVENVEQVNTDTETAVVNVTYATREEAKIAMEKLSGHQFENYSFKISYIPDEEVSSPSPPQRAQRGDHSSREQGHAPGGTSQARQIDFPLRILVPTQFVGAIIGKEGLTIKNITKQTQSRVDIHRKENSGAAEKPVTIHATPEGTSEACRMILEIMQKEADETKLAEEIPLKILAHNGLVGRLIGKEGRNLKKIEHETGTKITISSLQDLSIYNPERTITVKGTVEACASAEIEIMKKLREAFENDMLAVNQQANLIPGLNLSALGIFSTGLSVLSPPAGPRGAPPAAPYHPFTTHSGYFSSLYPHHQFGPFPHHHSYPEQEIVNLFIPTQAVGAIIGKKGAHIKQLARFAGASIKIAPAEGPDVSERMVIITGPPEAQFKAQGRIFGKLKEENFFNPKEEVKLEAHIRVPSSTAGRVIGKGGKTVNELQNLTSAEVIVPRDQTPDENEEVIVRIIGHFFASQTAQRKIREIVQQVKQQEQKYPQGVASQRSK
Sequence of UniProt P11142 (P11142 whole entry, looked up): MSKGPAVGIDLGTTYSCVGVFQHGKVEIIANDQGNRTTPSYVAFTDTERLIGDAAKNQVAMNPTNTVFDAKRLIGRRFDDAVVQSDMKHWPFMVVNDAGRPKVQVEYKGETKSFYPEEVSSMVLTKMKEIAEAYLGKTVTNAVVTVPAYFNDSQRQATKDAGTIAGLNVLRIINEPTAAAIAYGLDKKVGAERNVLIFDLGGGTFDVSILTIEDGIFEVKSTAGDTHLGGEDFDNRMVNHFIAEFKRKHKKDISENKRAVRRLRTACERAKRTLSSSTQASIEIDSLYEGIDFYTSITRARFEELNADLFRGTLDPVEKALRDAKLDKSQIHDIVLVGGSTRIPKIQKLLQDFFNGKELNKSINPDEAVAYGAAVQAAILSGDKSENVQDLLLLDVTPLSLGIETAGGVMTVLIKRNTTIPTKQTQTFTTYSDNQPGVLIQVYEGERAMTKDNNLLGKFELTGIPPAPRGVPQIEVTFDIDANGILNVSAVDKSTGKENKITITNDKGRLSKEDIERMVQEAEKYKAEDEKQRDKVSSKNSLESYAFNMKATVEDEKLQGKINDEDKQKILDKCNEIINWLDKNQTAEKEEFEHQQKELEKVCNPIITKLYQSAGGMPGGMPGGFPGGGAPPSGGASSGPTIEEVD
Sequence of UniProt Q92805 (Q92805 whole entry, looked up): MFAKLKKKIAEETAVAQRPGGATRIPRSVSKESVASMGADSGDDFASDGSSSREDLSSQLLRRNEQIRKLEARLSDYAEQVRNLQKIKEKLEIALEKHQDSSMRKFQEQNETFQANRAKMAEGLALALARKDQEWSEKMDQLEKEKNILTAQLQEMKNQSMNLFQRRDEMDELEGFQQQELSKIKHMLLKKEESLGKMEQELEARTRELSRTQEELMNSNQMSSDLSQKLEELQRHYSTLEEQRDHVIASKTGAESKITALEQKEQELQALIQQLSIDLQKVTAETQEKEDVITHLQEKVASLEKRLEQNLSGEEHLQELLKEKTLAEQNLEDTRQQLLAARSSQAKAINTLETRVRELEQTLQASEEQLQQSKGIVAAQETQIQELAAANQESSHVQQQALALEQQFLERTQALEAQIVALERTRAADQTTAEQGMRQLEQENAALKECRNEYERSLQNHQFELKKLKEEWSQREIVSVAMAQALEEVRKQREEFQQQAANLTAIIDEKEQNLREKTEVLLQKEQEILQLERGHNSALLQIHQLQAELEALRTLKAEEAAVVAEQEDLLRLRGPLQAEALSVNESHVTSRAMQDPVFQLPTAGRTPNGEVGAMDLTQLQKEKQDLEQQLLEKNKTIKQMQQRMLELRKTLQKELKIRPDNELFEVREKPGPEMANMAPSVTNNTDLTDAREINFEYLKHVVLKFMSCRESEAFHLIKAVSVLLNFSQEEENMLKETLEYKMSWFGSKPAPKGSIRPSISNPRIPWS
Sequence of UniProt Q07666 (Q07666 whole entry, looked up): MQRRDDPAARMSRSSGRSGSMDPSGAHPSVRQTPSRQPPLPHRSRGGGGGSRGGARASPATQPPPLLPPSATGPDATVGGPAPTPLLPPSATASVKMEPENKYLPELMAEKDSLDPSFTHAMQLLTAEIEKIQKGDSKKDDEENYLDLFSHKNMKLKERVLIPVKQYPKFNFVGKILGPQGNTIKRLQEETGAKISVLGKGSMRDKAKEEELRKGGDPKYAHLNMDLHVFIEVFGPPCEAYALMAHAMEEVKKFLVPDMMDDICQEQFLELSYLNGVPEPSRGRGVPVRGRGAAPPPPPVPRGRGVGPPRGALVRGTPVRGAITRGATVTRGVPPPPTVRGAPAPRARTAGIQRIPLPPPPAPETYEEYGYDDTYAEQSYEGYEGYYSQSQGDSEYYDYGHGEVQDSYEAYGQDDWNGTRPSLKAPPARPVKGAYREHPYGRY
Sequence of UniProt O75367 (O75367 whole entry, looked up): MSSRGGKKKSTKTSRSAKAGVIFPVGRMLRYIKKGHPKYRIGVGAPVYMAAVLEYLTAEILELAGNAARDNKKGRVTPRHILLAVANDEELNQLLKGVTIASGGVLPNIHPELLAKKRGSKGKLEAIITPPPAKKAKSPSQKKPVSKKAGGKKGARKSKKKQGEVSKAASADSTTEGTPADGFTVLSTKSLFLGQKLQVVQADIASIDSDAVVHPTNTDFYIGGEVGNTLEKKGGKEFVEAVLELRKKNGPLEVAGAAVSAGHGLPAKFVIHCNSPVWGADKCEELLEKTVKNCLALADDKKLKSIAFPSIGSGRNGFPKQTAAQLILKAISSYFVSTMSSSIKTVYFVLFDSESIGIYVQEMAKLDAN
Sequence of UniProt Q7Z4Q2 (Q7Z4Q2 whole entry, looked up): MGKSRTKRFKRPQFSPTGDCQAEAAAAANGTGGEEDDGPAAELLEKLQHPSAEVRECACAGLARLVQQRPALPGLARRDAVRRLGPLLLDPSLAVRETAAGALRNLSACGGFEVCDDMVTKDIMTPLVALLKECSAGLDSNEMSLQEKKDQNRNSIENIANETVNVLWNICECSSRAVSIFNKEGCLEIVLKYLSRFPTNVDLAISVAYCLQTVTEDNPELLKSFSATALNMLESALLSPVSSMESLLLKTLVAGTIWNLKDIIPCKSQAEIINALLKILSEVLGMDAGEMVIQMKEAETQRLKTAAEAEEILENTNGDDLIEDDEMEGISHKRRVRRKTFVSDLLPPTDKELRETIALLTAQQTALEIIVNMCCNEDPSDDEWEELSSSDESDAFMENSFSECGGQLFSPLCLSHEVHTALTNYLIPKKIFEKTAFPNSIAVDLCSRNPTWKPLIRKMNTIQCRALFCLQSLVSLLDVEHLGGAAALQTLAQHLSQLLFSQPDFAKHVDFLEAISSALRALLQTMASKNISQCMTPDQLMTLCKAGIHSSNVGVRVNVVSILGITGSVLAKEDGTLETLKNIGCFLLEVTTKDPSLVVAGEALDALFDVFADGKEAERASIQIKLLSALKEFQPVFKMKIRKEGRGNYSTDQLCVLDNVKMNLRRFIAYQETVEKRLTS
Sequence of UniProt Q9H4A5 (Q9H4A5 whole entry, looked up): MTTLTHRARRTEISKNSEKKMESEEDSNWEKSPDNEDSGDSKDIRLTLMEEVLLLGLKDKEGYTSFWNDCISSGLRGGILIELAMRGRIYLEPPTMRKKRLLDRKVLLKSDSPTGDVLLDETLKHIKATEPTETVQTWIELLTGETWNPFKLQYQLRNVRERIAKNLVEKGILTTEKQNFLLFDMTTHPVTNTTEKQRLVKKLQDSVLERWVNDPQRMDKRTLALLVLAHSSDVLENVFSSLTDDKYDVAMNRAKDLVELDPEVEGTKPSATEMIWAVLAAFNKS

Target	log2 fold change [1]	log2 fold change [2]	log2 fold change [3]	log2 fold change [4]	log2 fold change [5]	log2 fold change [6]	log2 fold change [7]	log2 fold change [8]	log2 fold change [9]	log2 fold change [10]
HS1BP3 (UniProt Q53T59)	-0.003	-0.012	0.056	0.029	-0.002	0.014	-0.238	0.092	0.082	0.013
HNRNPM (UniProt P52272)	-0.017	-0.013	0.079	0.027	-0.107	0.046	-0.017	-0.01	0.055	0.024
HAUS8 (UniProt Q9BT25)	-0.042	0.04	-0.05	-0.049	0.037	-0.005	-0.048	0.029	0.031	-0.001
GSK3B isoform 2 (UniProt P49841)	-0.009	0.038	0.026	-0.015	-0.093	-0.011	-0.013	0.096	-0.049	0.601
IRAK1 (UniProt P51617)	0.086	-0.033	-0.01	-0.089	-0.134	0.041	-0.135	0.043	-0.016	-0.029
HAUS4 (UniProt Q9H6D7)	0.007	0.044	0.107	-0.047	-0.039	0.015	-0.045	-0.04	0.022	0.02
HK1 isoform 2 (UniProt P19367)	0.009	0.003	0.012	-0.023	-0.004	0.014	-0.008	-0.013	-0.015	0.004
HNRNPD isoform 3 (UniProt Q14103)	0.024	-0.028	-0.033	0.128	0.014	0.077	-0.077	-0.023	0.048	-0.066
HDLBP, A0A024R4E5	0.008	0.024	-0.017	0.016	-0.04	0.011	-0.018	-0.008	-0.002	0.004
GOLPH3L (UniProt Q9H4A5)	0.068	0.025	0.033	-0.055	-0.023	0.048	-0.034	-0.08	0.046	-0.092
HDAC1 (UniProt Q13547)	0.01	0.022	-0.001	-0.004	-0.019	0.03	-0.036	-0.001	0.014	-0.011
H2AFY (UniProt O75367)	-0.042	0.013	0.094	0.131	-0.036	-0.001	-0.059	0.056	-0.077	0.104
GIT1 (UniProt Q9Y2X7)	-0.073	0.028	-0.008	-0.044	-0.043	-0.007	0.132	0.046	0	0.012
KEAP1 (UniProt Q14145)	0.014	0	0.01	-0.008	-0.001	-0.016	-0.017	0.044	-0.018	0.033
HMGCL (UniProt P35914)	-0.017	0.01	0.027	0.037	0.014	0.037	0.05	-0.02	-0.013	-0.01
GSTP1 (UniProt P09211)	-0.007	-0.017	0.008	0.003	0.034	0.324 (active)	-0.059	0.021	0	-0.002
HECTD3 (UniProt Q5T447)	-0.046	0.007	-0.039	-0.022	-0.024	0.018	-0.004	-0.027	0.032	0.027
HACE1 (UniProt Q8IYU2)	0.066	0.07	0.081	0.069	-0.058	0.039	-0.657 (active)	0.252	0.025	-0.154
HSPA8 (UniProt E9PK54)	-0.047	0.014	-0.113	-0.071	-0.056	0.08	-0.144	0.052	0.108	0.028
HIST2H2BC (UniProt Q6DN03)	-0.261	0.026	-0.029	-0.05	0.013	0.033	0.291 (active)	-0.024	0	-0.01
GOLGA1 (UniProt Q92805)	0.081	0.086	0	0.007	0.121	-0.061	-0.019	-0.04	-0.031	0.071
HSPA8 (UniProt P11142)	-0.024	0.003	-0.035	-0.031	-0.003	0.002	-0.005	0.014	-0.001	0.004
HEATR3 (UniProt Q7Z4Q2)	0.025	0.026	0.026	-0.048	-0.028	0.032	-0.064	-0.089	-0.019	0.026
IGF2BP2 (UniProt Q9Y6M1)	0.05	0.026	-0.005	-0.1	-0.049	0.02	-0.066	0.036	0.014	0.026
KHDRBS1 (UniProt Q07666)	-0.025	0.004	0.034	-0.024	-0.024	-0.002	0.083	-0.048	-0.004	-0.008
IMMT (UniProt C9J406)	-0.018	-0.036	-0.105	0.098	-0.015	0.018	-0.464	-0.037	0.074	0.02
GLB1 (UniProt P16278)	-0.034	0.012	-0.029	0.02	-0.045	-0.017	-0.066	0.019	-0.032	0.043
GON4L (UniProt Q3T8J9)	0	0.054	0.097	-0.064	-0.018	0.02	-0.104	-0.027	-0.019	0.016
GNL3 (UniProt Q9BVP2)	0.051	0.041	0.032	-0.078	0.004	-0.07	0.129	-0.066	0.004	0.013
GSTZ1 (UniProt G3V4T6)	-0.013	-0.024	0.018	-0.101	-0.02	-0.029	-0.116	0.087	-0.012	-0.018
